In PubChem BioAssay AID504400 (The Scripps Research Institute Molecular Screening Center, 2011):
Values without a mark were called inactive. How the calls were made is not given here.

System: Phorbol Ester
Test: CYP450 and receptor off-target profile – biochemical, Ricerca HitProfilingScreen, selectivity assay for S1P4 agonist project, late-stage follow-up (AID 504400)
Settings: Ricerca radioligand binding/enzyme panel plus CYP450, at 10 µM, stronger effect = higher value

SMILES: Clc1ccc(OCCOc2ccc(Br)nc2Br)c(Cl)c1
- inhibition: 4%
